Experimental data from PubChem BioAssay AID588763 (NMMLSC, 2011).
Potency and affinity values are given separately. Activity calls are given as the source filed them. No rule for the calls is given here.

Molecular target: Beta-2 adrenergic receptor (Homo sapiens) (UniProt P07550)
Experiment: beta2AR agonists driving receptor internalization, dose response, cell-based, FAP fluorogen, flow cytometry, cherry pick 1 (AID 588763)
Conditions: AM2.2-beta2AR cells, 90 min; series mostly up to 33 µM; activation (receptor internalization): at the top concentration

Chain of Beta-2 adrenergic receptor (Homo sapiens) (P07550 whole entry, looked up): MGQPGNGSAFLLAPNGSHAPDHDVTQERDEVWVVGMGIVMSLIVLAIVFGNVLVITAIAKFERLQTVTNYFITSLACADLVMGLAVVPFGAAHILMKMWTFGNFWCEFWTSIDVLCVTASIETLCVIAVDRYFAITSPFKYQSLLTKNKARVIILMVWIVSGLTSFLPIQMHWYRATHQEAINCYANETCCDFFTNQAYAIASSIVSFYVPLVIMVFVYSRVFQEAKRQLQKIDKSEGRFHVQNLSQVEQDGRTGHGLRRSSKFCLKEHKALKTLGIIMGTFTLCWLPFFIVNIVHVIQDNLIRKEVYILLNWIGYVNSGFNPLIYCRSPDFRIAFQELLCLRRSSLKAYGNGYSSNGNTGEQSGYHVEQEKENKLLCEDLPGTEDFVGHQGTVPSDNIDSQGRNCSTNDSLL

Activation (receptor internalization), inactive:
CSc1nc(SCCO)c2sc3nc(-c4ccco4)c4c(c3c2n1)CC(C)(C)OC4 66%, O=C(COc1ccc(S(=O)(=O)N2CCCCC2)cc1)Nc1ccccc1F -6.13%, O=C(CCn1c(=O)[nH]c2ccsc2c1=O)NCc1ccc(F)cc1 -7.29%, COc1ccc(CCNCC(O)c2ccccc2)cc1 (stereo not drawn) -0.216%, CCCOc1ccc(-c2nnn(CC(=O)Nc3cccc(C(=O)OC)c3)n2)cc1 -10.7%, CCOc1ccc(NC(=O)Cn2nnc(-c3ccccc3NC(=O)C3CC3)n2)cc1 -7%, O=C(c1ccc(OC2CCN(Cc3cccc(OCCO)c3)CC2)cc1)N1CCCC1 -12.7%, COc1ccc(N2CCN(C(=O)CN(C)S(=O)(=O)c3cc(C)ccc3OC)CC2)cc1 -4.19%, O=C(Nc1ccc2nc(-c3cccs3)c(-c3cccs3)nc2c1)N1CCOCC1 20.4%, CCC(NC(=O)c1cc(COc2cncc(Cl)c2)on1)c1ccc(C)cc1 (stereo not drawn) -14.4%, COc1cccc(-c2ccc(NC(=O)C3CCCN(Cc4cnn(C(C)C)c4)C3)cc2)c1 (stereo not drawn) 28.5%, CCOc1ccc(NC(=O)COc2ccc(S(=O)(=O)N3CCCC3)cc2)cc1 -10.2%, CC(NC(=O)c1cc(COc2ccc3ncccc3c2)on1)c1ccc(F)cc1 (stereo not drawn) 27.1%, O=C(c1cc2c(ccc3ccccc32)o1)N1CCN(c2ncc(C(F)(F)F)cc2Cl)CC1 99.9%, CC(NCc1ccc(OCc2ccc(Cl)cc2)cc1)C(O)c1ccccc1 (stereo not drawn) 66.1%, O=C1CN(S(=O)(=O)c2cccc(Cl)c2Cl)c2ccccc2N1 41.8%, COc1ccccc1-c1cc(C(F)(F)F)nc(S(=O)(=O)CCCC(=O)N2CCOCC2)n1 38.6%, COc1ccc(NC(=O)Cn2nnc(-c3ccccc3NC(=O)C3CC3)n2)cc1 -26.4%, CC(=O)Nc1ccc(CN2CCC(Oc3ccc(C(=O)N4CCCC4)cc3)CC2)cc1 -1.14%, Cc1cccc(C)c1NC(=O)Cn1nnc(-c2ccc(N3CCOCC3)cc2)n1 -4.76%, O=C(Nc1ccc2oc(-c3ccccc3F)nc2c1)c1ccc2c(c1)OCCO2 22.6%, O=C(COc1ccc(S(=O)(=O)N2CCOCC2)cc1)Nc1ccc2c(c1)OCCO2 5.84%, CC(NCCc1ccc(O)cc1)C(O)c1ccc(O)cc1 (stereo not drawn) -3.89%, O=C(Nc1ccccc1C(=O)O)c1cccc(N2C(=O)c3ccccc3C2=O)c1 -11.9%, CCOC(=O)c1ccc(N=c2sc(C(=O)OC)cc(=O)n2-c2ccc(C(=O)OCC)cc2)cc1 35%, COc1ccc(C(CCNCc2ccc(OC(C)C)cc2)c2ccccc2OC)cc1 (stereo not drawn) 59.8%, COc1ccc(NC(=O)Cn2nnc(-c3ccc(CN4CCOCC4)cc3)n2)c(OC)c1 -14.8%, CC1CCCN(C(C(=O)Nc2ccc3c(c2)OCO3)c2ccccc2)C1 (stereo not drawn) 35.9%, CCC(NC(=O)c1cc(COc2ccc(C)nc2)on1)c1ccc(C)cc1 (stereo not drawn) -7%, O=[N+]([O-])c1cnc(Sc2ccncn2)s1 -467%, COc1ccc(-n2nc3c(N4CCC(C(=O)NCc5ccco5)CC4)nnc(C)c3c2C)cc1 11%

outcome, inactive:
COc1ccc(S(=O)(=O)N(C)CC(=O)N2CCN(c3ccc(F)cc3)CC2)cc1OC, COc1ccc(OC)c(S(=O)(=O)N(C)CC(=O)N2CCN(c3ccccc3F)CC2)c1
